# Compounds with a hit are over-represented: about 0.9% of the library has one in this group of screens.
# CDC25B-CDK2 inh: primary biochemical HTRF screen for blockers of M-phase inducer phosphatase 2 binding to CDK2/cyclin A; HTRF CDC25B-CDK2/CyclinA binding, anti-His/anti-Flag; active compounds read high; z-score (no concentration beside the values); actives 0.72% (n = 94,000); in the data active = z-score above about 3.2
# TAR Tat displ: TAR RNA-Tat peptide displacers, HIV-1, primary screen, biochemical, FRET, FAM/TAMRA-labeled Tat; z-score (no concentration beside the values); actives 0.6% (n = 100,000); HIV-1 TAR RNA, Tat peptide displacement FRET; active compounds read high; AID 1259389, 2018; active = z-score of 3 or more in at least 2 runs
# * marks the source's active call; other numbers are inactive results; x = no result shown.
SMILES,CDC25B-CDK2 inh,TAR Tat displ
O=C(Oc1cncc(Cl)c1)c1cccs1,-2.7,x
CCCc1cc(=O)n2[nH]c(-c3ccco3)nc2n1,x,1.3
CSc1nc2c(c(=O)[nH]1)C(c1ccc(O)c(O)c1)CC(=O)N2 (centres undefined),5.6,18*
CCCNc1ncnc2c1c(-c1ccccc1)cn2-c1cccc(C)c1,-4.2,x
Cc1nc(N)sc1-c1csc(Nc2cccc(Cl)c2C)n1,9.4*,-3.7
Cc1nc2ccccc2c2c1C(=O)N(CC(C)C)C2=O,-0.98,-0.86
CN(C)c1ccc(NC(=O)CCCC(=O)O)cc1,-4.2,1.7
COc1cc(C)c(C)cc1S(=O)(=O)N1CCOCC1,-2.6,0.65
CCOC(=O)N1CCN(c2c(N(C)C3CCCCC3)c(=O)c2=O)CC1,-2.1,0.27
O=c1c(-c2ccccc2)c(C(F)(F)F)oc2c(CN3CCCC3)c(O)ccc12,15*,0.65
CS(=O)(=O)N1CCc2cc(C(=O)NCc3ccco3)ccc21,-0.51,14*
CC(C)CCN1CSC2=C(C#N)C(c3ccc(Cl)cc3)CC(=O)N2C1 (centres undefined),0.66,0.8
Oc1cccc(-c2nc(-c3cccs3)c(-c3cccs3)[nH]2)c1,19*,-3.2
NC(=O)c1cccc2c1NC(C(=O)O)C1CC=CC21 (centres undefined),0.33,27*
COC(=O)c1cc(S(=O)(=O)N2c3ccccc3CC2C)c[nH]1 (centres undefined),x,22*
CCc1ccc(N2CSC3=C(C#N)C(c4cccs4)CC(=O)N3C2)cc1 (centres undefined),6.2*,-1.8
Oc1ccc2c(c1)O[C@H](c1ccc(O)c(O)c1)[C@@H](O)C2,x,3.1
CCOc1ccc(C2C=C(C(=O)O)Nc3nnnn32)cc1 (centres undefined),x,1.3
Oc1ccc(Cl)cc1Cc1cc(Cl)ccc1O,x,0.6
COc1cc(OC)cc(C(=O)NNC(=S)Nc2cccc(Cl)c2)c1,-3,x
Cc1ccc2cc(-c3noc(-c4ccco4)n3)c(=O)[nH]c2c1,2,0.78
Cc1sc2ncn(CC(=O)N3CCCC3)c(=O)c2c1S(=O)(=O)N1CCCCC1,0.27,x
O=C(CCc1nc2sc3c(c2c(=O)[nH]1)CCCCC3)N1CCC(Cc2ccccc2)CC1,x,4.3*
Cc1[nH]c2ccc(-c3nnc(SCC(=O)Nc4nccs4)o3)cc2c1C,6.1,0.6
CC1CN(Cc2c(O)ccc3c(=O)c(-c4ccccc4)c(C(F)(F)F)oc23)CC(C)O1 (centres undefined),0.01,0.4
SMILES,CDC25B-CDK2 inh,TAR Tat displ
COc1cc(-c2coc3cc(OC)c(OC)c(OC)c3c2=O)cc(OC)c1OC,x,3.2
Oc1cc2c(cc1O)C1c3ccc(O)c(O)c3OCC1(O)C2 (centres undefined),x,29*
COC(=O)c1sc(NC(=O)CSc2ncnc3sc(C)c(C)c23)c(C(=O)OC)c1C,0.59,x
COc1ccc(OCCn2nnc3sc4c(c3c2=O)CCCC4)cc1,0.44,3.3*
O=C(Nc1ccc2c(c1)nc1n2CCN(C2CCCCC2)C1)c1ccco1,7.1*,31*
CC(Sc1nc2c(c(=O)[nH]1)CCCC2)C(=O)Nc1ccc(Br)cc1 (centres undefined),-1.9,13*
CCOc1ccc(Cn2c(CN)nc3cccnc32)cc1,0.05,-0.32
COC(=O)c1c(NC(=O)c2ccccc2C(=O)O)sc2c1CCC2,0.85,1.8
O=S(=O)(O)c1ccc2[nH]c(=S)sc2c1,-0.66,x
O=C(O)c1cc(Br)cc(C(=O)O)c1Cl,1.1,2.2
Cc1nc2cc(NCc3ccncc3)ccc2n1C,14*,-0.77
Cn1c(=O)c2c(-c3cccc(Br)c3)n(CC(=O)c3ccccc3)cc2n(C)c1=O,0.49,-7.9
CCOc1cc(/C=C2\SC(=Nc3cccc(Cl)c3C)NC2=O)ccc1O,0.82,x
COc1cccc(C2N3CC4(C)CN2CC(c2ccccc2)(C3)C4=O)c1O (centres undefined),-2.2,4.2*
Cc1cc(C(=O)C(=O)Nc2nnc(-c3ccco3)s2)c(C)n1-c1ccc(Cl)cc1,-1.3,19*
COC(=O)C1=C(C(=O)OC)SC(=C2C(=S)C(C)(C)Nc3cc(C)ccc32)S1,13*,1.5
CCOC(=O)/C(C#N)=C/NCCc1c[nH]c2ccccc12,0.28,x
CC(C)NCC(O)COc1ccc(COCCOC(C)C)cc1 (centres undefined),5.2*,-0.4
O=[N+]([O-])c1cccnc1NCc1ccco1,-1.4,1.5
CCC(C)Nc1nc(C)nc2c(-c3ccc(C)cc3)noc12 (centres undefined),x,1.4
CCOc1ccc(-c2noc(CSc3nnc(C)n3-c3cccc(C)c3)n2)cc1,0.22,2.2
CCCNC(=S)Nc1ccc2nc3c4ccccc4c4ccccc4c3nc2c1,11*,x
Cc1cc(F)ccc1S(=O)(=O)NCCc1csc(-c2ccc(F)cc2)n1,x,0.06
COc1cc(C2CC(=O)N3CN(c4ccc(F)cc4)CSC3=C2C#N)ccc1O (centres undefined),3.3*,29*
N#CC1=C2SCC(O)(c3ccccc3)N2C(=O)CC1c1cccs1 (centres undefined),-2.3,x
SMILES,CDC25B-CDK2 inh,TAR Tat displ
Brc1ccc(-c2cnc3ccccc3n2)s1,0.69,x
C=C(C)CC(NC(C)c1ccccc1)c1ccco1 (centres undefined),-0.1,-0.33
Oc1c(CN2CCN(Cc3ccc4cccnc4c3O)CC2)ccc2cccnc12,-4.2,9.4*
Cc1ccc(C(=O)Nc2ccc(S(=O)(=O)Nc3onc(C)c3C)cc2)o1,-1.1,x
COc1ccc(-c2nnc3c4cc5c(cc4n(Cc4ccccc4)cc2-3)OCCO5)cc1,-0.78,-0.71
Cc1ccccc1-c1nnc(Cc2ccc(Cl)cc2)o1,-0.4,-0.37
Cc1c(C(=O)O)sc2ncnc(Nc3ccc(F)c(Cl)c3)c12,x,20*
CCOC(=O)N1CCc2c(sc3c2C(=O)NC(c2ccc(OC)cc2)N3)C1 (centres undefined),16*,-2.8
Cc1ccc(C)n1-c1ccc(O)c(C(=O)O)c1,-0.09,33*
CC1=C(c2ccccc2)S(=O)(=O)NC1=NCCCN1CCN(C2CCCCC2)CC1,-1.5,0.05
Nc1ccc(-c2nc3c(Cl)c(N)ccc3[nH]2)cc1,-7.5,3.7*
COc1ccc(-c2cc(C(=O)OC(C)C)c3cc(Br)ccc3n2)cc1,15*,x
CN(C)CCCNc1cc(N2CCCCC2)c2noc3c2c1C(=O)c1ccccc1-3,0.05,1.7
O=C1Nc2ccc(S(=O)(=O)Nc3ccc4oc5c(c4c3)CCCC5)c3cccc1c23,-1.9,6.3*
